A selection: hits, their analogues and other compounds. The true share with any hit is near 19%.
KB-3-1 cytotox: KB-3-1 parental cell cytotoxicity; AID 1347075; Potency, µM (doses to about 46.1 µM), most hits filed as cytotoxic; hit rate 1.4% among 400,000; KB-3-1 viability, CellTiter-Glo ATP luminescence, 72 h; also: nearly all actives have a fitted effect of over 60% in size
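Parental KB-3-1 adenocarcinoma cells in phenol-red-free DMEM with 10% FBS were pin-treated with compounds at several concentrations, incubated 72 h at 37 °C, and viability read by CellTiter-Glo luminescence; concentration-effect curves were fitted after normalization.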
DT40 TDP1 no CPT: qHTS for Inhibitors of human tyrosyl-DNA phosphodiesterase 1 (TDP1): qHTS in cells in absence of CPT; DT40 Tdp1-/- hTDP1 cells, no CPT, ATP luminescence, 48 h; Potency, µM (highest dose often 46.2 µM), usual class: inhibitors; hit rate 15% among 420,000; AID 686978, 2013; also: nearly all actives have a fitted effect of over 55% in size
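Seeded 400 DT40-hTDP1 cells/well (vehicle DMSO, no 20 nM CPT); pinned compounds; ≥48 hr at 37 °C; CellTiter-Glo luminescence as viability measure.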
HT1080-NT tox: kills 2HG-producing HT-1080-NT fibrosarcoma cells; hit rate 1.6% among 360,000; AID 686970; Potency, µM (titrated, usually from 46.1 µM), usual class: cytotoxic; HT-1080-NT fibrosarcoma viability, CellTiter-Glo ATP luminescence, 48 h;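 also: NT is the 2HG producing partner of a matched IDH1 knockdown line; nearly all actives have a fitted effect of over 55% in size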
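Read-out is CellTiter-Glo luminescence after 10 minutes at room temperature, following 48 hours' compound treatment of HT-1080-NT cells (750 cells/well, RPMI, 5% FBS, 37 degrees C).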
HT1080 IDH1KD tx: toxicity to HT-1080 IDH1 knockdown cells (counter line). Potency, µM (series often up to 46.1 µM), usual class: cytotoxic. HT-1080 IDH1 knockdown viability, ATP luminescence, 48 h. AID 686971. hit rate 2% among 360,000
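IDH1KD HT-1080 cells, 750/well, RPMI + 5% FBS; compound pinned after 2 h settling; 48 h, 37 °C; CellTiter-Glo luminescence; % activity normalised to DMSO and no-cell wells; curves fitted, classed by r2 and efficacy.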
KB-V1 cytotox: KB-V1 MDR subline cytotoxicity; KB-V1 MDR cells viability, CellTiter-Glo, 72 h; Potency, µM (highest dose often 46.1 µM), actives largely listed as cytotoxic; hit rate 3.4% among 400,000; AID 1347076; also: nearly all actives have a fitted effect of over 60% in size
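Cytotoxicity toward P-gp-expressing KB-V1 cells was determined as loss of CellTiter-Glo luminescence after 72 h at 37 degrees C. Compounds were tested in quantitative HTS format across a concentration range, with curves fitted to normalized data.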
DT40 TDP1 CPT: growth inhibition of DT40 Tdp1-/-;hTDP1 cells with camptothecin (screen for TDP1 inhibitors); chicken DT40 Tdp1-/-;hTDP1 cells + 20 nM CPT, ATP luminescence, 48 h; Potency, µM (top dose mostly 46.2 µM), usual class: inhibitors; hit rate 12% among 420,000; AID 686979; also: nearly all actives have a fitted effect of over 55% in size
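Chicken DT40 Tdp1-/- cells stably complemented with human TDP1 were seeded at 400 cells/well in medium containing 20 nM camptothecin, exposed to pin-transferred compounds, and grown at 37 °C for at least 48 hr. Viability was read as ATP luminescence.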
A number is an active result; i = inactive; ? = inconclusive; nt = not tested or not shown; [ ] = another dose, or the depositor's remark. Calls follow the shape of the dose curve; as a rule, active = well fitted curve in the direction sought with a large enough effect; inconclusive = small, poorly fitted or top-dose-only effect, or another doubt; inactive = no such curve, though single readings can be large; an effect the other way counts as inactive or inconclusive.

SMILES	KB-3-1 cytotox	DT40 TDP1 no CPT	HT1080-NT tox	HT1080 IDH1KD tx	KB-V1 cytotox	DT40 TDP1 CPT
COC(=O)C1(C)CCc2cc(OC)ccc2C1=O (centres undefined)	i	i	i	i	i	i
COc1ccc(S(=O)(=O)N(CC(=O)NCCC(C)C)c2ccccc2)cc1OC	i	?	i	i	i	i
Cc1cc(C)n(-c2nc(SCCN3CCOCC3)c3c4c(sc3n2)CCCC4)n1	?	20.6µM	i	i	i	i
C=CCn1cc(CN2CCC(C(=O)Nc3cccc(-c4cccc(F)c4)c3)CC2)c(C)n1	?	16µM	i	i	?	23µM
N#Cc1c(-c2ccc(Cl)cc2)c(-c2ccc(Cl)cc2)nn(CCOC(=O)CCC(=O)O)c1=O	2.3µM	?	5.2µM	7.3µM	7.3µM	10µM
O=C(N/C(=C/c1ccco1)C(=O)N1CCCCCC1)c1cccs1	i	i	i	?	21µM	i
N/C(=N\OC(=O)c1cccc(Cn2cc(C(F)(F)F)ccc2=O)c1)c1ccccc1	i	i	i	i	?	i
C[C@@H]1CN([C@@H](C)CO)C(=O)c2cccc(NC(=O)Nc3ccc(F)cc3)c2O[C@@H]1CN(C)Cc1ccc(Oc2ccccc2)cc1	i	18.4µM	23.1µM	?	i	13µM
COc1ccc(CN(CCC(c2ccccc2)C2CCOC(C)(C)C2)C(C)=O)cc1 (centres undefined)	i	18µM	i	i	i	?
CSc1ccc(C2CC(=O)Oc3c2c(=O)n(C)c2ccccc32)cc1 (centres undefined)	i	i	nt	nt	i	i
CCOC(=O)c1ccc(NC(=S)NCc2ccccc2)cc1	i	?	i	i	i	i
Cc1ccccc1NC(=O)C1CCN(C(=O)c2ccc(F)cc2)CC1	i	i	nt	nt	i	i
Cc1cccc(/C=N/NC(=O)c2ccc(F)cc2)n1	i	?	i	i	i	?
CCOc1cc2sc(N3CCC(C(=O)NCCCN4CCCC4=O)CC3)nc2cc1Br	i	?	i	i	i	?
CCOc1ccc(NC(=O)CN(C)C(=O)c2ccc(COc3ccccc3)cc2)cc1OCC	i	i	i	i	9.2µM	?
CCN(CC)CCn1c(-c2ccccc2)csc1=Nc1ccccc1	i	16.4µM	nt	nt	?	?
COc1ccccc1NC(=O)Cn1cc(C(=O)c2ccncc2)c(=O)c2cc(C)ccc21	nt	i	nt	nt	nt	i
CCCC(=O)Nc1cc(C)c(O)c(-c2nc3ncccc3o2)c1	i	i	nt	nt	i	i
CCN(CC)CCCNC(=O)c1nn2c(C(F)(F)F)cc(-c3ccccc3)nc2c1Cl	i	?	i	i	i	?
CCN1C(=O)CC(N2CCN(c3ccc(C(=O)c4ccncc4)cc3)CC2)C1=O (centres undefined)	?	i	i	i	i	?
COc1ccc(CCNC(=O)CCc2nnc(Cc3ccc4c(c3)OCO4)o2)cc1	i	18.4µM	i	i	i	23.1µM
Cc1ccccc1CN1C(=O)c2ccccc2Sc2ccc(C(=O)O)cc21	i	i	i	i	i	i
Cc1nc(N2CCCC2)ncc1C(=O)N1CCN(c2ccccc2F)CC1	i	i	nt	nt	i	i
COc1cc2c(NC3CCN(C(C)C)CC3)nc(N3CCCN(C)CC3)nc2cc1OCCOCCN1CCCC1	12µM	14µM	nt	nt	i	10µM
Cc1cccc(CN2C(=O)c3ccccc3S(=O)(=O)c3ccc(C(=O)N(C)Cc4ccccc4)cc32)c1	i	?	nt	nt	?	16µM
SMILES	KB-3-1 cytotox	DT40 TDP1 no CPT	HT1080-NT tox	HT1080 IDH1KD tx	KB-V1 cytotox	DT40 TDP1 CPT
COc1ccccc1NC1=C(Cl)C(=O)N(C2CCCCC2)C1=O	i	26µM	i	i	i	18µM
CC(Oc1ccc(Br)cc1)c1nc2c3ccccc3nc(=S)n2[nH]1 (centres undefined)	?	15µM	?	i	?	?
CCOc1cc(N2CCOCC2)c(OCC)cc1NC(=O)c1oc2ccccc2c1C	i	?	i	i	i	i
CCOC(=O)c1ccc(NC(=S)NCC(O)c2ccccc2)cc1 (centres undefined)	i	18µM	i	i	i	?
O=C(NC1CCCC1)C(c1ccccc1)n1c(CSCCOc2ccccc2)nc2ccccc21 (centres undefined)	i	16µM	?	i	?	?
COc1ccc(C(=O)NCCCC2CCCC2)cc1OC1CCN(C(C)C)CC1	i	16µM	?	?	i	16µM
Cc1cc(-c2csc(Nc3ccccn3)n2)ccc1F	i	21µM	?	?	i	?
Cc1c(C(=O)N2CCCCCC2)c(S(=O)(=O)NCc2ccccc2)c(C)n1C	i	i	nt	nt	i	i
CCOC(=O)c1cnc2ccc(Cl)cc2c1Nc1ccc(N2CCOCC2)cc1	i	15µM	nt	nt	i	15µM
C[C@H](CO)N1C[C@H](C)[C@@H](CN(C)Cc2cncnc2)Oc2cc(Br)ccc2S1(=O)=O	i	?	i	i	?	?
CC(/C=N/NC(=O)NC1CCCCC1)=C\c1ccccc1	i	21µM	i	i	i	21µM
CCOC(=O)C1(C(=O)OCC)COC(=O)C1CN1Cc2cc3ccccc3nc2C1 (centres undefined)	?	9.2µM	?	?	i	10µM
CN1/C(=C\C(=S)Nc2ccccc2)C(C)(C)c2ccccc21	?	2.06µM	?	i	i	10.3µM
COc1cc2ccccc2cc1C(=O)N1CCN(c2nc3c(C)cc(C)cc3s2)CC1	i	18.4µM	nt	nt	i	?
CCn1c(/C=C/c2ccc(O)c(O)c2)nc2ccccc2c1=O	i	6.51µM	i	i	i	?
CCOC(=O)c1c(S(=O)(=O)N2CCC(C(=O)Nc3ccc(C)cc3C)CC2)c(C)n(C)c1C	i	i	nt	nt	i	i
CN1CCN(c2nc(-c3ccccn3)nc3ccccc23)CC1	i	?	7.94µM	7.94µM	23.1µM	?
CSc1nc(NC2CCCC2)c([N+](=O)[O-])c(NC2CCCC2)n1	nt	i	nt	nt	nt	i
CN1C(=O)CSc2ccc(NC(=O)N3CCN(c4ccccn4)CC3)cc21	i	?	i	i	18.4µM	?
Cc1csc2nc(CCNS(=O)(=O)c3ccc(F)cc3)cn12	nt	i	nt	nt	nt	i
COC(=O)c1ccc(Cl)cc1NC(=O)N(Cc1ccc(C)o1)C1CCN(C(C)=O)CC1	i	15µM	nt	nt	i	?
Cc1ccc(S(=O)(=O)CCC(=O)NCc2ccc(Cl)cc2)cc1	i	i	i	i	i	i
